6 molecules from PubChem BioAssay can be followed below.

Active and inactive are the calls of the source.

For one assay, the target named is Albumin (Bos taurus) (UniProt P02769). The assay is described as follows: bovine serum albumin binders on microarray, profiling panel, artefact control for SMM control protein annotation, biochemical, small-molecule microarray, Alexa647 label, 635/667 nm fluorescence (AID 1118).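 Also: score merges 667 nm emission intensity and signal-to-noise per printed compound spot.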 The note with it: BSA-A647 binding, fluorescence 635 nm, higher = more signal.
Sequence of Albumin (Bos taurus) (P02769 whole entry, looked up): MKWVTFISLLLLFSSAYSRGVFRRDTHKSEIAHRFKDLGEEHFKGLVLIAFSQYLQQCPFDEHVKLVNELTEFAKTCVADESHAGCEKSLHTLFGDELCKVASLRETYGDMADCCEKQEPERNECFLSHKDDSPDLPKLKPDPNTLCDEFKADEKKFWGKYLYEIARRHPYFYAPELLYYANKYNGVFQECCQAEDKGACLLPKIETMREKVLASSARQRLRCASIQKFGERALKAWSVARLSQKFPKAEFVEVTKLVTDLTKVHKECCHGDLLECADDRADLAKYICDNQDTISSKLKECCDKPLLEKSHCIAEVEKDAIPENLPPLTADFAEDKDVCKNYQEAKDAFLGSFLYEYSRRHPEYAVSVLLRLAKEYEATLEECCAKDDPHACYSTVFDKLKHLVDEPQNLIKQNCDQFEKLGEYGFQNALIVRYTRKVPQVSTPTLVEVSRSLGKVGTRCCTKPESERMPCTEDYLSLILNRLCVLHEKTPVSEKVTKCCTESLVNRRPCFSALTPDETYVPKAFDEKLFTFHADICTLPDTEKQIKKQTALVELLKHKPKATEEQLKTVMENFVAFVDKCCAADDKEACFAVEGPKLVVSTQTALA
Assay [1] is described as follows: small-molecule microarray binders of probe aXIP, primary screen, biochemical, NeuroSMM set, 635/667 nm fluorescence (AID 1119).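 Also: probe is the protein aXip251-270 applied at 1 µg/mL to compound-printed slides; binding of probe to printed compounds measured as 667 nm fluorescence plus signal to noise.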 The note with it: higher = more signal, called active from +8 up or from −8 down.
Assay [2] is described as follows: small-molecule binders of probe aNOTCH3, primary screen, biochemical, small-molecule microarray, 635/667 nm fluorescence (AID 1120).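 Also: probe is a biotin-tagged antibody raised against NOTCH3 rather than NOTCH3 protein; score merges spot fluorescence near 667 nm with spot signal to noise.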 The note with it: higher = more signal.
A short description of assay [3]: small-molecule binders of probe aNOTCH2, primary screen, biochemical, small-molecule microarray, 635/667 nm fluorescence (AID 1121).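 Also: score merges feature fluorescence read at 667 nm with its signal to noise.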 The note with it: higher = more signal.
Assay [4] concerns the target Carbonic anhydrase 2 (Homo sapiens) (UniProt P00918). The assay is described as follows: CAII small-molecule binders, profiling panel, biochemical, small-molecule microarray, Alexa647-labelled CAII (AID 1122). The settings on record: CAII-A647 binding fluorescence, higher = more signal.
Assay [5] is described as follows: COS7 lysate on small-molecule microarray, probe aHis, 635 nm (AID 1123).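 Also: z-score combines 667nm fluorescence intensity with signal-to-noise per printed compound spot.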 The settings on record: COS7 cell lysate, fluorescence, higher = more signal.
Assay [6] in a line: compound binding in COS7 lysate, probe aLAP1, primary screen, cell lysate, small-molecule microarray (AID 1124).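 Also: lysate comes from COS7 cells expressing LAP1 and is applied at 0.3 µg/mL; score merges spot fluorescence near 667 nm with signal-to-noise over triplicate slides.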 The settings on record: probe aLAP1, fluorescence, higher = more signal.
A further assay concerns Sam68 (KHDRBS1). The assay is described as follows: Sam68 small-molecule binders, primary screen, biochemical, small-molecule microarray, 635 nm fluorescence (AID 1125).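 Also: score merges 667 nm channel intensity with signal to noise over triplicate slides.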 The settings on record: small-molecule microarray binding, higher = more signal.
Assay [7] has as its system Chordin-like protein 2 (CHRDL2). As to the kind of experiment: CHRDL2 small-molecule binders, primary screen, biochemical, small-molecule microarray, 635 nm fluorescence (AID 1126).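 Also: printed compound slides probed with Chrdl2 protein at 4 µg/mL for 1 h at 4 C; score merges 667 nm emission intensity with signal to noise over three replicate slides.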 The note with it: small-molecule microarray binding, fluorescence 635 nm; higher = more signal.
Assay [8] has as its target Concanavalin-A (Canavalia ensiformis) (UniProt P02866). The assay is described as follows: ConA small-molecule binders, primary screen, artefact control for SMM control protein annotation, biochemical, small-molecule microarray, Alexa647 label, 635 nm (AID 1127).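 Also: z combines 667 nm emission intensity with signal-to-noise across three replicate slides.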 The settings on record: ConA-A647 binding fluorescence, higher = more signal.
Assay [9] in a line: anti-His antibody binders, primary screen, artefact control for SMM control protein annotation, biochemical, small-molecule microarray, 635 nm fluorescence (AID 1128).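 Also: score merges feature fluorescence with signal-to-noise for each printed compound spot.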 The note with it: anti-His Alexa647 antibody binding, higher = more signal.
Assay [10] concerns Human papillomavirus type 1a E7 protein (residues 1-88). The assay is described as follows: HPV1a E7 small-molecule binders, primary screen, biochemical, small-molecule microarray, residues 1-88, 635 nm (AID 1129). The settings on record: small-molecule microarray binding, fluorescence 635 nm; higher = more signal.
The target in assay [11] is Focal adhesion kinase 1 (Homo sapiens) (UniProt Q05397). As to the kind of experiment: small-molecule microarray binders of FAK, primary screen, biochemical, 635/667 nm fluorescence, BSA, DTT (AID 1130).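 Also: composite of spot emission at 667 nm and signal to noise over triplicate slides.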 The settings on record: PTK2 binding, 635 nm fluorescence, higher = more signal.
Sequence of Focal adhesion kinase 1 (Homo sapiens) (Q05397 whole entry, looked up): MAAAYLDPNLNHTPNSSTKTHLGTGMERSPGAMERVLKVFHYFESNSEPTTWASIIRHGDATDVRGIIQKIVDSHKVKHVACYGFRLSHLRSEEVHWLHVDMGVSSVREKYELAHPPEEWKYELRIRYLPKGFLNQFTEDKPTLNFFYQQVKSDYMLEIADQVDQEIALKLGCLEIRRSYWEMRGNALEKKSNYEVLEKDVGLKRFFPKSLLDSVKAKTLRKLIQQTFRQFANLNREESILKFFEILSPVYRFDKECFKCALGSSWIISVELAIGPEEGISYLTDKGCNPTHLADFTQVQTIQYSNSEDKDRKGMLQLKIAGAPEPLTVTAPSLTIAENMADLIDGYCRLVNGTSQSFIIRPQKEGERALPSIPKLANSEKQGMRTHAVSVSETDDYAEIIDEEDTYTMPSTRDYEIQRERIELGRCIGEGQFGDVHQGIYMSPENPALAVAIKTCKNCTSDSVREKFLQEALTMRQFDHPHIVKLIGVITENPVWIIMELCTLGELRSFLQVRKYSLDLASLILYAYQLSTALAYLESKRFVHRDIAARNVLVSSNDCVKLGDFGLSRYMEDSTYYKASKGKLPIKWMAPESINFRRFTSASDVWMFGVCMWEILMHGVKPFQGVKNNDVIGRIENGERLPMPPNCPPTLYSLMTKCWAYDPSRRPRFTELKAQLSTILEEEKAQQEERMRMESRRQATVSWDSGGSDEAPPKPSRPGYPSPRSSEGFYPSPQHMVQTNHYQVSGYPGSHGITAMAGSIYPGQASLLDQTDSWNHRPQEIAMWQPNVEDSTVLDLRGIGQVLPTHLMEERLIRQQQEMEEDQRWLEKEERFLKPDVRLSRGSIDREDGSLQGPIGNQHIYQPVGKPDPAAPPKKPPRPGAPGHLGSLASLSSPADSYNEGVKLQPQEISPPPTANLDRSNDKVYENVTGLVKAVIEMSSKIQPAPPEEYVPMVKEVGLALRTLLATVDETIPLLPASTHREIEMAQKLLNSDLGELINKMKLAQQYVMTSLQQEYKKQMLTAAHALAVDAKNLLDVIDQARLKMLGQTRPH
For assay [12], the system named is Fibrinogen (Alexa647-labelled). As to the kind of experiment: fibrinogen binders on compound microarrays, profiling panel, artefact control for SMM control-protein annotation, biochemical, small-molecule microarray, 635/667 nm fluorescence (AID 1131).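 Also: z-score merges 667 nm fluorescence with per-spot signal-to-noise over triplicate slides.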 The note with it: fibrinogen-A647 binding fluorescence, higher = more signal.
Assay [13] deals with Follistatin (Homo sapiens) (UniProt P19883). The assay is described as follows: follistatin binders on small-molecule microarrays, primary screen, biochemical, small-molecule microarray, 635/667 nm fluorescence (AID 1132). The note with it: FST binding, 635 nm fluorescence, higher = more signal.
Sequence of Follistatin (Homo sapiens) (P19883 whole entry, looked up): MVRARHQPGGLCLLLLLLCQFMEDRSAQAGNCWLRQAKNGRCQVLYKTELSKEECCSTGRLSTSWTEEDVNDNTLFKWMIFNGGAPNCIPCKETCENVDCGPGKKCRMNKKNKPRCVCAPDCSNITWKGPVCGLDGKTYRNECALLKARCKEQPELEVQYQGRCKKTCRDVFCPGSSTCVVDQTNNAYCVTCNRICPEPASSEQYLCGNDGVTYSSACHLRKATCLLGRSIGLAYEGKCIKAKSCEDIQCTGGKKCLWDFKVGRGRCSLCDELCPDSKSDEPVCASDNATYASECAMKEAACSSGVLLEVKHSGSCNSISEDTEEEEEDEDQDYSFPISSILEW
For assay [14], the target named is Fibroblast growth factor 2 (Homo sapiens) (UniProt P09038). The assay is described as follows: FGF2 binders on small-molecule microarrays, primary screen, biochemical, small-molecule microarray, 635/667 nm fluorescence (AID 1133). The settings on record: small-molecule microarray binding, FGF2, fluorescence 635/667; higher = more signal.
Sequence of Fibroblast growth factor 2 (Homo sapiens) (P09038 whole entry, looked up): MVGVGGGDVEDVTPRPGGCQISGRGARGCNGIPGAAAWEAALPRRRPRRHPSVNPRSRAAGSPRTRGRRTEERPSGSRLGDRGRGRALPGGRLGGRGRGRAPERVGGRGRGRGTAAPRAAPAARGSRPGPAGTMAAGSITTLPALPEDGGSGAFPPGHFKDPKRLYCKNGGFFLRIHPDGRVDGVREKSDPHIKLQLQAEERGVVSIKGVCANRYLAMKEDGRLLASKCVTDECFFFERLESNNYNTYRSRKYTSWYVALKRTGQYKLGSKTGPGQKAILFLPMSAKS
Assay [15] can be described thus: mitochondrial membrane potential change in A549 cells, profiling panel, cell-based, JC-1 fluorescence, basal, 24 h, 100 nL (AID 1138).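 Also: A549 lung adenocarcinoma cells under basal conditions with no added stimulus; test concentration not given here.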 The note with it: higher = more signal.
A further assay concerns Lefty1. As to the kind of experiment: Lefty1 binders on small-molecule microarrays, primary screen, biochemical, small-molecule microarray, 635/667 nm fluorescence (AID 1139). The note with it: small-molecule microarray binding, fluorescence 635/667; higher = more signal.
For assay [16], the system named is wheat germ agglutinin (Triticum aestivum), Alexa647-labelled. As to the kind of experiment: wheat germ agglutinin binders on compound microarrays, profiling panel, artefact control for SMM control-protein annotation, biochemical, small-molecule microarray, 635/667 nm fluorescence (AID 1140).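 Also: score merges 667 nm feature emission with signal to noise over triplicate slides.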 The settings on record: WGA-A647 binding, 635 nm fluorescence, higher = more signal.

Assay [17] concerns the target Luciferin 4-monooxygenase (Photinus pyralis) (UniProt P08659). As to the kind of experiment: firefly luciferase enzyme inhibitors, primary screen, biochemical, luminescence, purified enzyme, 2006 set (AID 1141).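 Also: cell-free assay with purified firefly luciferase at 100 ng per well in PBS; test concentration not given here.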 The settings on record: SteadyGlo luminescence, 30 min, higher = more signal, called active from +8 up or from −8 down.

Sequence of Concanavalin-A (Canavalia ensiformis) (P02866 whole entry, looked up): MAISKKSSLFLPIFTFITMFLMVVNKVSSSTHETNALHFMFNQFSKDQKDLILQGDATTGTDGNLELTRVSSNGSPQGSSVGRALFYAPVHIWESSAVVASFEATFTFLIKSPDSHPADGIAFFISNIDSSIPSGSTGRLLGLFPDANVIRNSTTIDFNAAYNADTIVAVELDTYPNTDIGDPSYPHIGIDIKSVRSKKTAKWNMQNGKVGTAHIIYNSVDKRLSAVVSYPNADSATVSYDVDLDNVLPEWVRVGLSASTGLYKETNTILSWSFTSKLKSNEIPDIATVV
Sequence of Luciferin 4-monooxygenase (Photinus pyralis) (P08659 whole entry, looked up): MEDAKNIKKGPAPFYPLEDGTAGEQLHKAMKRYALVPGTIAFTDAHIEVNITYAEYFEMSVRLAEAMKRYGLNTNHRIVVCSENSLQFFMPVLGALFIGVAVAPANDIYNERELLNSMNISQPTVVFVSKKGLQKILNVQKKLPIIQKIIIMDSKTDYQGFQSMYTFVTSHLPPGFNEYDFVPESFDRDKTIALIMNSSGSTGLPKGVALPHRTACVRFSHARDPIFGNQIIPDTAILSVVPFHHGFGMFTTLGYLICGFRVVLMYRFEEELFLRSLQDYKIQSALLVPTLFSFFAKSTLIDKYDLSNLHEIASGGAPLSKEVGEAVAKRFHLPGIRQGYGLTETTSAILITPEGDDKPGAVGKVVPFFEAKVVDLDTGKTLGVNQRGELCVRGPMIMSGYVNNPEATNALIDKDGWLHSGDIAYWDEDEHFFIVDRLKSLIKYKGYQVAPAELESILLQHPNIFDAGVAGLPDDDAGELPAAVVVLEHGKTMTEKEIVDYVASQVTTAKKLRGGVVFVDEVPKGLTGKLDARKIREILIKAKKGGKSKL

Take `C=C(CCCC)C(=O)CC[C@H](OC(=O)c1cccnc1)c1ccc(OCCO)cc1`: the composite z-score was 0.0514 with Albumin (Bos taurus); -0.0076 in assay [2]; -0.14 in [3]; 0.72 in [4]; -0.0099 in assay [5]; 0.022 in assay [6]. The composite z-score with Sam68 (KHDRBS1) is 0.567; in assay [7], 0.191; in assay [8], -0.421; in assay [9], 0.631; in assay [10], 0.474; in assay [11] it was 0.819. Also, the composite z-score in assay [12] is 0.0895; in assay [13] it was 0.131; in assay [14], 0.476; in the assay on Lefty1, -0.205; in assay [16], 0.955. Moreover, the composite Z-score in assay [1] is 0.197 (inactive). The results for the z-score in assay [15] and in assay [17] were 1.15 and -1.91 (inactive), respectively.

In the case of `OCCCC1=CC(C2CC2)N(Cc2cccc(OC(F)(F)F)c2)CC1` (stereo not given), the composite z-score in the assay with Albumin (Bos taurus) is 0.485; in assay [2], -0.284; in [3], -0.177; in assay [4], 0.783; in [5], 0.421; in [6], 0.833. In addition, the composite z-score in the assay on Sam68 (KHDRBS1) was -0.441; in assay [7], -0.106; in assay [8], -0.807; in [9], -0.103; in [10], -0.208; in assay [11], 0.227. The composite z-score in [12] was -2.53; in [13], -0.306; in assay [14], -0.338; in the assay with Lefty1, 0.32; in assay [16], -0.0444. Further, the composite Z-score in [1] was 0.438 (inactive). In addition, the z-score in assay [15] was 0.00271; in assay [17], 0.382 (inactive).

Regarding `C[N+](C)(C)CCCC[C@@H]1NC(=O)[C@H]2C[C@@H](C(=O)NCCCCCCNC(=O)CS)[C@@H](c3ccc(O)cc3)N2C1=O`, the composite z-score with Albumin (Bos taurus) was 0.329; in assay [2], -0.437; in [3] it was -0.0764; in [4], 0.501; in assay [5] it was 0.483; in assay [6], 1.49. Besides, the composite z-score with Sam68 (KHDRBS1) is -0.611; in [7], 0.0077; in assay [8], -2.35; in assay [9] it was 1.44; in assay [10] it was -0.0478; in assay [11], -0.103. For the same molecule, the composite z-score in assay [12] was -2.2; in assay [13], 1.36; in assay [14], 0.247; in the assay with Lefty1, 0.0544; in [16] it was -1.07. Besides, in [1], the composite Z-score is -0.921 (inactive). Also, the figures for the z-score in assay [15] and in assay [17] were -0.459 and 0.24 (inactive), respectively.

`O=C(CS)NCCCCCNC(=O)[C@@H]1C[C@@H]2C(=O)NCC(=O)N2[C@@H]1c1cccc(OCCO)c1`: the composite z-score is 0.57 in the assay with Albumin (Bos taurus); -0.162 in assay [2]; -0.125 in assay [3]; 0.179 in [4]; 1.61 in assay [5]; 0.783 in assay [6]. The composite z-score in the assay on Sam68 (KHDRBS1) was 0.459; in assay [7] it was 0.656; in assay [8], 0.324; in assay [9], 3.09; in assay [10] it was -0.0552; in assay [11] it was 1.8. For the same molecule, the composite z-score in assay [12] is 0.0984; in assay [13] it was 1.25; in assay [14], 0.817; in the assay with Lefty1, 0.106; in assay [16] it was 0.502. The composite Z-score in assay [1] is 0.498 (inactive). Besides, the figures for the z-score in assay [15] and in assay [17] were 1.12 and -2.27 (inactive), respectively.

In the case of `Cc1ccc(C2C3C(=O)CC4C(=O)N(c5ccccc5)C(=O)C4C3CN2S(=O)(=O)c2ccc(C)cc2)cc1` (stereo not given), the composite z-score worked out at 0.684 with Albumin (Bos taurus); 0.469 in assay [2]; 0.603 in assay [3]; 0.539 in [4]; 2.17 in [5]; 0.362 in assay [6]. Moreover, the composite z-score in the assay on Sam68 (KHDRBS1) is 1.17; in assay [7], -0.479; in assay [8] it was 0.671; in [9], 1.16; in [10], 1.24; in assay [11] it was -0.177. Further, the composite z-score in assay [12] is 0.403; in assay [13] it was 0.24; in assay [14] it was 0.294; with Lefty1, 0.0507; in [16], 0.912. For the same molecule, the composite Z-score in [1] is -0.0384 (inactive). In addition, the z-score in assay [15] was -0.112; in assay [17], 0.732 (inactive).

As to `C[C@H]1C2[C@H](Cc3ccccc3)NC(=O)[C@]23C(=O)NCC(=O)N2CCC[C@H]2C(=O)NC/C=C/CCC/C=C/C3[C@@H]2O[C@]12C` (stereo not given in full), the composite z-score with Albumin (Bos taurus) is -0.677; in [2], -0.136; in [3] it was -0.179; in assay [4], -0.17; in assay [5], -0.18; in [6], 0.053. Besides, the composite z-score in the assay on Sam68 (KHDRBS1) is -1.51; in assay [7], -0.143; in assay [8] it was -1.27; in assay [9], 0.295; in assay [10], -1.28; in assay [11] it was -0.502. Also, the composite z-score is -0.489 in assay [12]; -0.0491 in [13]; -0.0881 in assay [14]; -0.0374 in the assay on Lefty1; -0.704 in [16]. In assay [1], the composite Z-score was -0.695 (inactive). The z-score was -0.979 in [15] and -0.44 (inactive) in assay [17].
